This note sets out measurements from PubChem BioAssay.

Active and inactive are the calls of the source.

Assay [1] in a line: anti-His antibody binders, primary screen, artefact control for SMM control protein annotation, biochemical, small-molecule microarray, 635 nm fluorescence (AID 1128).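 Also: score merges feature fluorescence with signal-to-noise for each printed compound spot.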 The settings on record: anti-His Alexa647 antibody binding, higher = more signal.
The subject of assay [2] is Human papillomavirus type 1a E7 protein (residues 1-88). The assay can be described thus: HPV1a E7 small-molecule binders, primary screen, biochemical, small-molecule microarray, residues 1-88, 635 nm (AID 1129). The settings on record: small-molecule microarray binding, fluorescence 635 nm; higher = more signal.
The target of assay [3] is Focal adhesion kinase 1 (Homo sapiens) (UniProt Q05397). Description: small-molecule microarray binders of FAK, primary screen, biochemical, 635/667 nm fluorescence, BSA, DTT (AID 1130).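 Also: composite of spot emission at 667 nm and signal to noise over triplicate slides.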 The settings on record: PTK2 binding, 635 nm fluorescence, higher = more signal.
The test system of assay [4] is Fibrinogen (Alexa647-labelled). The assay can be described thus: fibrinogen binders on compound microarrays, profiling panel, artefact control for SMM control-protein annotation, biochemical, small-molecule microarray, 635/667 nm fluorescence (AID 1131).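 Also: z-score merges 667 nm fluorescence with per-spot signal-to-noise over triplicate slides.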 The settings on record: fibrinogen-A647 binding fluorescence, higher = more signal.
The target in assay [5] is Follistatin (Homo sapiens) (UniProt P19883). Description: follistatin binders on small-molecule microarrays, primary screen, biochemical, small-molecule microarray, 635/667 nm fluorescence (AID 1132). The settings on record: FST binding, 635 nm fluorescence, higher = more signal.
The target of assay [6] is Fibroblast growth factor 2 (Homo sapiens) (UniProt P09038). The assay can be described thus: FGF2 binders on small-molecule microarrays, primary screen, biochemical, small-molecule microarray, 635/667 nm fluorescence (AID 1133). The settings on record: small-molecule microarray binding, FGF2, fluorescence 635/667; higher = more signal.
Assay [7] in a line: mitochondrial membrane potential change in A549 cells, profiling panel, cell-based, JC-1 fluorescence, basal, 24 h, 100 nL (AID 1138).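 Also: A549 lung adenocarcinoma cells under basal conditions with no added stimulus; test concentration not given here.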 The settings on record: higher = more signal.
Another assay concerns Lefty1. Description: Lefty1 binders on small-molecule microarrays, primary screen, biochemical, small-molecule microarray, 635/667 nm fluorescence (AID 1139). The settings on record: small-molecule microarray binding, fluorescence 635/667; higher = more signal.
For assay [8], the system named is wheat germ agglutinin (Triticum aestivum), Alexa647-labelled. Description: wheat germ agglutinin binders on compound microarrays, profiling panel, artefact control for SMM control-protein annotation, biochemical, small-molecule microarray, 635/667 nm fluorescence (AID 1140).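 Also: score merges 667 nm feature emission with signal to noise over triplicate slides.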 The settings on record: WGA-A647 binding, 635 nm fluorescence, higher = more signal.
In assay [9] the target is Luciferin 4-monooxygenase (Photinus pyralis) (UniProt P08659). The assay can be described thus: firefly luciferase enzyme inhibitors, primary screen, biochemical, luminescence, purified enzyme, 2006 set (AID 1141).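 Also: cell-free assay with purified firefly luciferase at 100 ng per well in PBS; test concentration not given here.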 The settings on record: SteadyGlo luminescence, 30 min, higher = more signal, called active from +8 up or from −8 down.
Sequence of Luciferin 4-monooxygenase (Photinus pyralis) (P08659 whole entry, looked up): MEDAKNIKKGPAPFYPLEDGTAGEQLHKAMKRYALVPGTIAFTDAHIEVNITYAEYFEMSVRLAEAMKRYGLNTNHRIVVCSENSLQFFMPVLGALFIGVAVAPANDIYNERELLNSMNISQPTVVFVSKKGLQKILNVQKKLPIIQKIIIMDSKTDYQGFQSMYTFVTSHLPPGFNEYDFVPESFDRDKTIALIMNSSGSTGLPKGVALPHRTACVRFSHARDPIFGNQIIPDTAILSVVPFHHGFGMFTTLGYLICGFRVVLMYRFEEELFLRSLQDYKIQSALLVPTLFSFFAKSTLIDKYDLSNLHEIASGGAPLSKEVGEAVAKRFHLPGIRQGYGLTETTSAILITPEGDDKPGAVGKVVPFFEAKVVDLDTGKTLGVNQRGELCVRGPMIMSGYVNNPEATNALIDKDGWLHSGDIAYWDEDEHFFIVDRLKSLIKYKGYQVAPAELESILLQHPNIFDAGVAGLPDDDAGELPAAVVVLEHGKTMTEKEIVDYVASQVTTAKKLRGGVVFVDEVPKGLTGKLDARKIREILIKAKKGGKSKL

Sequence of Follistatin (Homo sapiens) (P19883 whole entry, looked up): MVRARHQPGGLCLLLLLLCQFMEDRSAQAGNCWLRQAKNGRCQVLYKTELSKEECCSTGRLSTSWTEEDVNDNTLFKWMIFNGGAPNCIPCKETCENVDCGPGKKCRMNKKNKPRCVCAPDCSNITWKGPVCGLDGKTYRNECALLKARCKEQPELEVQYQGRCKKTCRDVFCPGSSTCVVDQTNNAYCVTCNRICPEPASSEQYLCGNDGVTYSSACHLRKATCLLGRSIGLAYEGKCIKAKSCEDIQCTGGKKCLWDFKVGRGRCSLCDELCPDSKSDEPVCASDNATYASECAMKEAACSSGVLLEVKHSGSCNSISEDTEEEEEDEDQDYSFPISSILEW
Sequence of Focal adhesion kinase 1 (Homo sapiens) (Q05397 whole entry, looked up): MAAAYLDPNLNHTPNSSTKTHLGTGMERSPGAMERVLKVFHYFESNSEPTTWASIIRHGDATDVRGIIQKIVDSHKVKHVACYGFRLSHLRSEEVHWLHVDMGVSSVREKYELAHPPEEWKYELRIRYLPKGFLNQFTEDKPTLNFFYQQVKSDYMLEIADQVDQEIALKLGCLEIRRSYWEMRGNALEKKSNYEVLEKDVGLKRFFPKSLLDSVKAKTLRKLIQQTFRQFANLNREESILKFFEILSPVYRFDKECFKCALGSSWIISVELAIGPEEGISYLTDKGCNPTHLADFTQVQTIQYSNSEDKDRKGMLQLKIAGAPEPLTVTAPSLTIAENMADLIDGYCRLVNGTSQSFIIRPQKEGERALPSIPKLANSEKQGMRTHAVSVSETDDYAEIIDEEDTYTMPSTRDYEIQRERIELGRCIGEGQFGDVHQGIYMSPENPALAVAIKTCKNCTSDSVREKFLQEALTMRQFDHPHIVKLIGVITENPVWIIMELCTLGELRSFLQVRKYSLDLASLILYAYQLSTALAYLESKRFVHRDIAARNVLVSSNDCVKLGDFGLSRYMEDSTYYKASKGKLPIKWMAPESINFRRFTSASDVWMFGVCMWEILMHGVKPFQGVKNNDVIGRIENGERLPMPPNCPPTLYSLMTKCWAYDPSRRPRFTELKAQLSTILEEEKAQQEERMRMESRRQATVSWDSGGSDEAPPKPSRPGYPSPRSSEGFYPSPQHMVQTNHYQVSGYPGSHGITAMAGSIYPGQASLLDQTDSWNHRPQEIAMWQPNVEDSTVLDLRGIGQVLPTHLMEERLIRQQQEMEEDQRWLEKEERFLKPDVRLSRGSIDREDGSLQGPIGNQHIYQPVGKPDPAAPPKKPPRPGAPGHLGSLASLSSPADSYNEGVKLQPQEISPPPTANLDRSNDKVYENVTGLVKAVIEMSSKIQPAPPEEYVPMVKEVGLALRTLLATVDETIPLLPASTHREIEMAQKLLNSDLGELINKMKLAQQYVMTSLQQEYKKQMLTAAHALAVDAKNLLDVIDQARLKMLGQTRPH
Sequence of Fibroblast growth factor 2 (Homo sapiens) (P09038 whole entry, looked up): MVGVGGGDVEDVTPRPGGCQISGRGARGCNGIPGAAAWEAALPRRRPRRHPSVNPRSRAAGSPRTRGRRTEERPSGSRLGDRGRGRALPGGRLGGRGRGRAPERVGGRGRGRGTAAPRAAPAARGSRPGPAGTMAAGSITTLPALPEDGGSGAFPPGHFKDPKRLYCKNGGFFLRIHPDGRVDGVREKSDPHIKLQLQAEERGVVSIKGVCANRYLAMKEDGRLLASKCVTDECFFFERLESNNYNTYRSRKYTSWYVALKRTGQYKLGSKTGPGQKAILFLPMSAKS

Consider `[N-]=[N+]=Nc1ccccc1[C@H]1OC(c2ccc(OCCCO)cc2)=N[C@@]1(Cc1ccccc1)C(=O)NCC(O)CO` (stereo not given in full), for which the composite z-score in assay [1] is 1.67; in assay [2], 1.21; in assay [3], 0.0145; in [4], 0.959; in assay [5], 1.06; in assay [6], -0.551. In addition, the composite z-score in the assay on Lefty1 is -0.498; in assay [8], 0.966. Moreover, the z-score is 0.586 in [7] and -5.02 (inactive) in assay [9].
With `CCOC(=O)C1=CC[C@@H](c2ccc(OC)cc2)N(S(=O)(=O)c2ccc(C)cc2)[C@H]1c1ccc(C)cc1`, the composite z-score in assay [1] is 1.23; in assay [2] it was 1.18; in assay [3], 0.389; in assay [4], 0.844; in [5], 0.633; in [6], -0.0931. Besides, the composite z-score in the assay on Lefty1 stood at 0.333; in assay [8], 0.803. Further, the z-score in [7] is 3.2; in assay [9], 1.1 (inactive).
As to `NC(=O)NCC#Cc1ccc2c(c1)[C@]1(C(=O)N2)[C@H](c2ccc(OCCO)cc2)N2[C@H](c3ccccc3)[C@H](c3ccccc3)OC(=O)[C@H]2[C@@H]1C(=O)NC[C@H](O)c1ccccc1`, the composite z-score was -0.454 in assay [1]; 0.542 in assay [2]; 0.115 in assay [3]; 0.879 in assay [4]; 1.25 in assay [5]; -0.0515 in assay [6]. Besides, the composite z-score in the assay on Lefty1 was determined as 0.395; in assay [8] it was 0.259. The z-score in assay [7] is -1.08; in assay [9], 0.409 (inactive).
As to `O=C1O[C@@H](c2ccccc2)[C@@H](c2ccccc2)N2[C@@H](c3ccc(OCCO)cc3)[C@]3(C(=O)Nc4ccc(C#CC5(O)CCCCCC5)cc43)[C@@H](C(=O)Nc3nc4ccccc4s3)[C@H]12`, the composite z-score in assay [1] worked out at 0.0141; in assay [2] it was 1.24; in assay [3], 0.676; in [4], 0.964; in assay [5], 1.33; in assay [6] it was 1.54. In addition, the values for the composite z-score (in the assay on Lefty1; in [8]) were 1.22 and 1.09, respectively. The z-score in assay [7] is -2.12; in assay [9] it was -2.6 (inactive).
Consider `CC(C)(C)N1CC=CC23O[C@@H]4C=CCOC(=O)[C@@H]4[C@H]2C(=O)N(CCO)[C@@H]3C1=O` (stereo not given in full), for which the composite z-score in assay [1] was 1.6; in [2], -0.539; in assay [3], -0.747; in assay [4] it was -2.09; in [5] it was -0.262; in [6], -1.36. The composite z-score was -0.0106 with Lefty1 and -0.155 in [8]. For the same compound, the results for the z-score in assay [7] and in [9] were 0.257 and -0.387 (inactive), respectively.
As to `CCOC(=O)C[C@H]1[C@H](OC(=O)c2ccccc2-c2ccccc2)[C@@H](NC(=O)c2ccc3ccccc3c2)c2cc(OCCCO)ccc2N1C(=O)Cc1ccc(OC)cc1`, the composite z-score was -0.262 in assay [1]; -0.191 in assay [2]; 0.0564 in assay [3]; 0.805 in [4]; 0.0992 in assay [5]; -0.0445 in assay [6]. The composite z-score with Lefty1 is -0.0328; in assay [8] it was -0.178. In addition, the results for the z-score in assay [7] and in assay [9] were 0.847 and -0.146 (inactive), respectively.
As for `CCC(CC)C(O)C1C=CC2C(=O)N(c3ccccc3)C(=O)C2N1Nc1ccccc1F` (stereo not given), the composite z-score in assay [1] is 1.62; in [2] it was 1.16; in [3] it was 0.869; in assay [4], 0.94; in [5] it was 0.337; in assay [6] it was -0.557. For the same compound, the figures for the composite z-score (with Lefty1; in assay [8]) were 0.128 and 0.416, respectively. For the same compound, the z-score is -0.231 in [7] and 0.211 (inactive) in assay [9].
Regarding `COCCOC(=O)N1C(=O)[C@@]2(c3cc(C#CCC(C(=O)OC)C(=O)OC)ccc31)[C@H](C(=O)Nc1nc3ccccc3s1)[C@H]1C(=O)O[C@H](c3ccccc3)[C@H](c3ccccc3)N1[C@@H]2c1ccc(O)cc1`, the composite z-score is 0.777 in [1]; 1.21 in [2]; 0.235 in assay [3]; 0.461 in [4]; 1.3 in assay [5]; 1.46 in assay [6]. For the same compound, the values for the composite z-score (in the assay with Lefty1; in assay [8]) were 1.29 and 0.762, respectively. Besides, the z-score in [7] is -2.26; in assay [9], 0.258 (inactive).
In the case of `Cc1ccccc1C(O)C1C=CC2C(=O)N(c3ccccc3)C(=O)C2N1Nc1ccccc1` (stereo not given), the composite z-score in [1] amounted to 1.53; in [2] it was 1.25; in [3] it was 0.969; in assay [4], 1.03; in assay [5], 1.3; in assay [6], 0.0635. The composite z-score with Lefty1 was determined as 0.55; in assay [8] it was 1.33. For the same compound, the z-score is -0.128 in assay [7] and -0.818 (inactive) in [9].
As for `CC1CC/C=C\[C@H]2OC34C=CCN(c5ccc6ccccc6c5)C(=O)[C@H]3N(C(C)CO)C(=O)[C@@H]4C2C(=O)O1` (stereo not given in full), the composite z-score in assay [1] is 0.0166; in assay [2] it was -1.72; in assay [3], -0.785; in assay [4] it was -1.17; in assay [5], -0.69; in [6], -0.911. Besides, the composite z-score in the assay on Lefty1 is -0.546; in assay [8], -0.946. Also, the z-score in assay [7] is 0.838; in assay [9], -1.2 (inactive).
Regarding `OCCCC1=CC(c2ccc(CN3CCCC3)cc2)N(Cc2cccc(OC(F)(F)F)c2)CC1` (stereo not given), the composite z-score in assay [1] was -0.299; in [2], -0.377; in [3], 0.213; in [4], -0.575; in assay [5] it was 0.611; in [6], 0.215. Further, the composite z-score is 0.326 in the assay with Lefty1 and -0.227 in [8]. The z-score was 1.17 in [7] and -0.222 (inactive) in assay [9].
Consider `C=C(/C(=C/C[C@@H](OC(C)=O)c1cccc(OCCO)c1)c1cnc2ccccc2c1)C(C)C`, for which the composite z-score in assay [1] is 0.607; in assay [2], 0.472; in assay [3], 0.138; in [4], -0.31; in assay [5], 1.5; in assay [6] it was 1.68. The composite z-score came out at 1.55 in the assay with Lefty1 and 1.07 in assay [8]. The z-score in assay [7] was 0.41; in assay [9] it was -0.614 (inactive).
Regarding `C=CC[C@@]12N=C(c3ccc(OCCCO)cc3)O[C@@H]1c1ccccc1N(CCC)C2=O`, the composite z-score in [1] is 2.58; in assay [2], 1.22; in assay [3] it was 0.359; in assay [4], 0.512; in assay [5] it was 1.52; in assay [6] it was 1.72. Besides, the composite z-score in the assay on Lefty1 was 1.31; in assay [8] it was 0.777. Moreover, the z-score is 2.58 in [7] and -2.23 (inactive) in assay [9].
Consider `CC1CC/C=C\[C@H]2OC34C=CCN(Cc5ccccc5)C(=O)[C@H]3N(CCCCCCO)C(=O)[C@@H]4C2C(=O)O1` (stereo not given in full), for which the composite z-score in assay [1] is 0.607; in assay [2] it was -0.415; in assay [3], -0.28; in assay [4] it was -1.31; in [5], -0.909; in assay [6] it was -0.808. Further, the values for the composite z-score (with Lefty1; in assay [8]) were -0.869 and -0.51, respectively. Also, the results for the z-score in assay [7] and in [9] were 0.856 and -1.51 (inactive), respectively.
